The entries come from a sample that favours the strongest signals as a whole.
Columns and labels:
Assay in all cases: glycan array binding signal (z-score within array); higher = stronger binding
Conditions in all cases: glycan notation: IUPAC condensed, linker removed
[1] = biological target: 3dGal(b1-4)Glc
How it was run: (§1)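 The binding signal is a Z-score computed within each array. Data were drawn from 3228 arrays in the Consortium for Functional Glycomics database, restricted to those with a known protein sequence. Scores were averaged over arrays of the same protein sequence at different concentrations or buffers, and over linkers, and negative values can be taken as non-binding.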

[2] = biological target: Ara(a1-5)Ara(a1-5)Ara(a1-5)Ara(a1-5)Ara(a1-5)Ara(a1-5)Ara
How it was run: as §1

[3] = biological target: Fuc(a1-2)Gal(b1-3)[Fuc(a1-4)]GlcNAc(b1-3)[Fuc(a1-3)[Gal(b1-4)]GlcNAc(b1-6)]Gal(b1-4)Glc
How it was run: as §1

[4] = biological target: Fuc(a1-3)[3dGal(b1-4)]Glc
How it was run: as §1

[5] = biological target: Fuc(a1-3)[Gal(b1-4)]GlcNAc(b1-3)Gal(b1-4)[Fuc(a1-3)]Glc
How it was run: as §1

[6] = biological target: Gal(a1-4)Gal(b1-4)GlcNAc
How it was run: as §1

[7] = biological target: Gal(b1-3)GalNAc(b1-4)Gal(b1-4)Glc
How it was run: as §1

[8] = biological target: Gal(b1-4)GlcNAc(b1-3)Fuc
How it was run: as §1

[9] = biological target: Gal(b1-4)GlcNAc(b1-3)Gal(b1-4)Glc
How it was run: as §1

[10] = biological target: Gal(b1-6)GalNAc
How it was run: as §1

[11] = biological target: GalNAc(b1-4)Gal(b1-4)Glc
How it was run: as §1

[12] = biological target: Glc(a1-4)Glc(a1-4)Glc(a1-4)Glc(a1-4)Glc(a1-4)Glc(a1-4)Glc(a1-4)Glc
How it was run: as §1

[13] = biological target: Glc(a1-6)Glc
How it was run: as §1

[14] = biological target: Glc(a1-6)Glc(a1-4)Glc(a1-4)Glc
How it was run: as §1

[15] = biological target: Glc(a1-6)Glc(a1-6)Glc(a1-6)Glc
How it was run: as §1

[16] = biological target: Glc(a1-6)Glc(a1-6)Glc(a1-6)Glc(a1-6)Glc
How it was run: as §1

[17] = biological target: Glc(b1-6)Glc(b1-6)Glc(b1-6)Glc(b1-6)Glc(b1-6)Glc(b1-6)Glc(b1-6)Glc
How it was run: as §1

[18] = biological target: GlcA(b1-3)Gal
How it was run: as §1

[19] = biological target: GlcA(b1-3)GlcNAc(b1-4)GlcA(b1-3)GlcNAc(b1-4)GlcA(b1-3)GlcNAc(b1-4)GlcA(b1-3)GlcNAc(b1-4)GlcA(b1-3)GlcNAc(b1-4)GlcA(b1-3)GlcNAc(b1-4)GlcA(b1-3)GlcNAc
How it was run: as §1

[20] = biological target: GlcNAc(b1-2)Man(a1-3)[GlcNAc(b1-2)Man(a1-6)]Man
How it was run: as §1

[21] = biological target: GlcNAc(b1-2)[GlcNAc(b1-4)]Man(a1-3)[GlcNAc(b1-2)[GlcNAc(b1-6)]Man(a1-6)]Man(b1-4)GlcNAc(b1-4)GlcNAc
How it was run: as §1

[22] = biological target: GlcNAc(b1-3)Fuc
How it was run: as §1

[23] = biological target: GlcNAc(b1-3)[GlcNAc(b1-6)]Gal
How it was run: as §1

[24] = biological target: HexA6S(a1-4)GlcNS6S(a1-4)IdoA2S(a1-4)GlcNS6S(a1-4)IdoA2S(a1-4)GlcNS6S(a1-4)IdoA2S(a1-4)GlcNS6S(a1-4)IdoA2S(a1-4)GlcNS6S(a1-4)IdoA2S(a1-4)GlcNS6S(a1-4)IdoA2S(a1-4)GlcNS6S
How it was run: as §1

[25] = biological target: Kdn(a2-3)Gal(b1-3)GalNAc(b1-4)[Kdn(a2-3)]Gal(b1-4)Glc
How it was run: as §1

[26] = biological target: Kdn(a2-6)Gal
How it was run: as §1

[27] = biological target: Man(a1-3)Man(a1-6)[Man(a1-3)]Man(b1-4)GlcNAc(b1-4)GlcNAc
How it was run: as §1

[28] = biological target: Neu(a2-6)Gal(b1-4)Glc
How it was run: as §1

[29] = biological target: Neu5Ac(a2-3)4dGal(b1-4)[Fuc(a1-3)]GlcNAc(b1-3)Gal
How it was run: as §1

[30] = biological target: Neu5Ac(a2-3)6dGal(b1-4)[Fuc(a1-3)]GlcNAc(b1-3)Gal
How it was run: as §1

[31] = biological target: Neu5Ac(a2-3)Gal(b1-3)GalNAc6S(b1-4)Gal(b1-4)Glc
How it was run: as §1

[32] = biological target: Neu5Ac(a2-3)Gal(b1-3)GlcNAc(b1-3)[Fuc(a1-3)[Gal(b1-4)]GlcNAc(b1-6)]Gal(b1-4)Glc
How it was run: as §1

[33] = biological target: Neu5Ac(a2-3)Gal(b1-3)[Neu5Ac(a2-6)]GalNAc(b1-4)Gal(b1-4)Glc
How it was run: as §1

[34] = biological target: Neu5Ac(a2-3)Gal(b1-4)[Fuc(a1-3)]Glc
How it was run: as §1

[35] = biological target: Neu5Ac(a2-3)[GalNAc(b1-6)]Gal(b1-4)Glc
How it was run: as §1

[36] = biological target: Neu5Ac(a2-6)Gal(b1-4)GlcNAc(b1-3)[Neu5Ac(a2-6)Gal(b1-4)GlcNAc(b1-6)]Gal(b1-4)Glc
How it was run: as §1

[37] = biological target: Neu5Ac(a2-6)Glc6S
How it was run: as §1

[38] = biological target: Neu5Ac(a2-6)GlcNAc6S
How it was run: as §1

[39] = biological target: Xyl(b1-2)[Man(a1-3)][Man(a1-6)]Man(b1-4)GlcNAc(b1-4)[Fuc(a1-3)]GlcNAc
How it was run: as §1

B1: HysACBM (Streptococcus pneumoniae), Q54873 (protein)
chain: KNLVENGDFGQTEDGSSPWTGSKAQGWSAWVDQKNSADASTRVIEAKDGAITISSHEKLRAALHRMVPIEAKKKYKLRFKIKTDNKIGIAKVRIIEESGKDKRLWNSATTSGTKDWQTIEADYSPTLDVDKIKLELFYETGTGTVSFKDIELVEVADQLS
Q: For B1, which “glycan array binding signal (z-score)” value [1] is on record?
A: -0.091

Q: And the “glycan array binding signal (z-score)” value [2]?
A: -0.091

Q: And the “glycan array binding signal (z-score)” value [3]?
A: 0.584

Q: And the “glycan array binding signal (z-score)” value [4]?
A: -0.091

Q: What about the “glycan array binding signal (z-score)” value [5] of the same binder?
A: 0.007

Q: And the “glycan array binding signal (z-score)” value [6]?
A: -0.091

Q: What about the “glycan array binding signal (z-score)” value [7] of the same binder?
A: 0.174

Q: What about the “glycan array binding signal (z-score)” value [8] of the same binder?
A: 0.281

Q: What about the “glycan array binding signal (z-score)” value [9] of the same binder?
A: -0.091

Q: And the “glycan array binding signal (z-score)” value [10]?
A: -0.064

Q: And the “glycan array binding signal (z-score)” value [11]?
A: 0.321

Q: What about the “glycan array binding signal (z-score)” value [12] of the same binder?
A: 0.776

Q: What about the “glycan array binding signal (z-score)” value [13] of the same binder?
A: -0.091

Q: What about the “glycan array binding signal (z-score)” value [14] of the same binder?
A: -0.059

Q: And the “glycan array binding signal (z-score)” value [15]?
A: -0.091

Q: And the “glycan array binding signal (z-score)” value [16]?
A: -0.091

Q: And the “glycan array binding signal (z-score)” value [17]?
A: -0.091

Q: What about the “glycan array binding signal (z-score)” value [18] of the same binder?
A: 0.267

Q: And the “glycan array binding signal (z-score)” value [19]?
A: 21.5

Q: And the “glycan array binding signal (z-score)” value [20]?
A: -0.091

Q: And the “glycan array binding signal (z-score)” value [21]?
A: 0.264

Q: What about the “glycan array binding signal (z-score)” value [22] of the same binder?
A: -0.05

Q: And the “glycan array binding signal (z-score)” value [23]?
A: -0.091

Q: And the “glycan array binding signal (z-score)” value [24]?
A: -0.091

Q: And the “glycan array binding signal (z-score)” value [25]?
A: -0.091

Q: And the “glycan array binding signal (z-score)” value [26]?
A: -0.091

Q: And the “glycan array binding signal (z-score)” value [27]?
A: -0.091

Q: And the “glycan array binding signal (z-score)” value [28]?
A: 0.823

Q: And the “glycan array binding signal (z-score)” value [29]?
A: -0.091

Q: And the “glycan array binding signal (z-score)” value [30]?
A: -0.045

Q: And the “glycan array binding signal (z-score)” value [31]?
A: -0.091

Q: And the “glycan array binding signal (z-score)” value [32]?
A: -0.091

Q: What about the “glycan array binding signal (z-score)” value [33] of the same binder?
A: -0.054

Q: And the “glycan array binding signal (z-score)” value [34]?
A: -0.091

Q: What about the “glycan array binding signal (z-score)” value [35] of the same binder?
A: -0.091

Q: And the “glycan array binding signal (z-score)” value [36]?
A: -0.091

Q: What about the “glycan array binding signal (z-score)” value [37] of the same binder?
A: -0.091

Q: What about the “glycan array binding signal (z-score)” value [38] of the same binder?
A: -0.091

Q: What about the “glycan array binding signal (z-score)” value [39] of the same binder?
A: -0.091

From the supplement of paper PMC8728848
